# Columns and labels:
# Assay in all cases: SPOT peptide array binding signal intensity (averaged, normalized) (arbitrary units (background-subtracted, floor 0; scale differs between SH3 domains)); higher = stronger binding of the SH3 domain to the peptide
# CaNbp2 = molecular target: CaNbp2
# Description: (§1)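 GST-tagged SH3 domains from S. cerevisiae (Sc), A. gossypii (Ag), C. albicans (Ca) and S. pombe (Sp) were incubated at 10 ug/ml overnight at 4 C on cellulose SPOT membranes carrying 292 synthetic 15-mer peptides mined from the S. cerevisiae proteome (cysteines replaced by serines). Binding was detected with anti-GST antibody, HRP secondary and chemiluminescence, quantified with Genespotter, and reported as normalized spot intensities averaged over biological replicates.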
# CaRvs167 = molecular target: CaRvs167
# Description: as §1
# CaRvs167-3 = molecular target: CaRvs167-3
# Description: as §1
# CaSho1 = molecular target: CaSho1
# Description: as §1
# CaSla1-D1-D2 = molecular target: CaSla1-D1-D2
# Description: as §1
# CaSla1-D3 = molecular target: CaSla1-D3
# Description: as §1
# ScAbp1 = molecular target: ScAbp1
# Description: as §1
# ScBbc1 = molecular target: ScBbc1
# Description: as §1
# ScBem1-D1 = molecular target: ScBem1-D1
# Description: as §1
# ScBzz1-D1 = molecular target: ScBzz1-D1
# Description: as §1
# ScBzz1-D2 = molecular target: ScBzz1-D2
# Description: as §1
# ScCyk3 = molecular target: ScCyk3
# Description: as §1
# ScFus1 = molecular target: ScFus1
# Description: as §1
# ScHof1 = molecular target: ScHof1
# Description: as §1
# ScHse1 = molecular target: ScHse1
# Description: as §1
# ScLsb1 = molecular target: ScLsb1
# Description: as §1
# ScLsb2 = molecular target: ScLsb2
# Description: as §1
# ScLsb3 = molecular target: ScLsb3
# Description: as §1
# ScLsb4 = molecular target: ScLsb4
# Description: as §1
# ScMyo3 = molecular target: ScMyo3
# Description: as §1
# ScMyo5 = molecular target: ScMyo5
# Description: as §1
# ScNbp2 = molecular target: ScNbp2
# Description: as §1
# ScPex13 = molecular target: ScPex13
# Description: as §1
# ScRvs167 = molecular target: ScRvs167
# Description: as §1
# ScSho1 = molecular target: ScSho1
# Description: as §1
# ScSla1-D1-D2 = molecular target: ScSla1-D1-D2
# Description: as §1
# ScSla1-D3 = molecular target: ScSla1-D3
# Description: as §1
# SpAbp1-D1 = molecular target: SpAbp1-D1
# Description: as §1
# SpBbc1 = molecular target: SpBbc1
# Description: as §1
# SpBzz1-D1 = molecular target: SpBzz1-D1
# Description: as §1
# SpBzz1-D2 = molecular target: SpBzz1-D2
# Description: as §1
# SpCyk3 = molecular target: SpCyk3
# Description: as §1
# SpHof1 = molecular target: SpHof1
# Description: as §1
# SpHof1-2 = molecular target: SpHof1-2
# Description: as §1
# SpHof1-3 = molecular target: SpHof1-3
# Description: as §1
# SpHse1 = molecular target: SpHse1
# Description: as §1
# SpLsb1 = molecular target: SpLsb1
# Description: as §1
# SpLsb4 = molecular target: SpLsb4
# Description: as §1
# SpMyo1 = molecular target: SpMyo1
# Description: as §1
# SpNbp2 = molecular target: SpNbp2
# Description: as §1
# SpPex13 = molecular target: SpPex13
# Description: as §1
# SpRvs167 = molecular target: SpRvs167
# Description: as §1
# SpSla1-D1-D2 = molecular target: SpSla1-D1-D2
# Description: as §1
# SpSla1-D3 = molecular target: SpSla1-D3
# Description: as §1
# AgAbp1 = molecular target: AgAbp1
# Description: as §1
# AgBbc1 = molecular target: AgBbc1
# Description: as §1
# AgBem1-D1 = molecular target: AgBem1-D1
# Description: as §1
# AgBzz1-D1 = molecular target: AgBzz1-D1
# Description: as §1
# AgBzz1-D2 = molecular target: AgBzz1-D2
# Description: as §1
# AgCyk3 = molecular target: AgCyk3
# Description: as §1
# AgFus1 = molecular target: AgFus1
# Description: as §1
# AgHof1 = molecular target: AgHof1
# Description: as §1
# AgHse1 = molecular target: AgHse1
# Description: as §1
# AgLsb1 = molecular target: AgLsb1
# Description: as §1
# AgLsb4 = molecular target: AgLsb4
# Description: as §1
# AgMyo5 = molecular target: AgMyo5
# Description: as §1
# AgNbp2 = molecular target: AgNbp2
# Description: as §1
# AgRvs167 = molecular target: AgRvs167
# Description: as §1
# AgSho1 = molecular target: AgSho1
# Description: as §1
# AgSla1-D1-D2 = molecular target: AgSla1-D1-D2
# Description: as §1
# AgSla1-D3 = molecular target: AgSla1-D3
# Description: as §1
# CaAbp1-D1 = molecular target: CaAbp1-D1
# Description: as §1
# CaAbp1-D2 = molecular target: CaAbp1-D2
# Description: as §1
# CaBbc1 = molecular target: CaBbc1
# Description: as §1
# CaBem1-D1 = molecular target: CaBem1-D1
# Description: as §1
# CaBzz1-D1 = molecular target: CaBzz1-D1
# Description: as §1
# CaBzz1-D2 = molecular target: CaBzz1-D2
# Description: as §1
# CaCyk3 = molecular target: CaCyk3
# Description: as §1
# CaFus1 = molecular target: CaFus1
# Description: as §1
# CaHof1 = molecular target: CaHof1
# Description: as §1
# CaHse1 = molecular target: CaHse1
# Description: as §1
# CaLsb1 = molecular target: CaLsb1
# Description: as §1
# CaLsb4 = molecular target: CaLsb4
# Description: as §1
# CaMyo5 = molecular target: CaMyo5
# Description: as §1
binder,measurement,setting,value
PKMLPIPSKPTLFDL,SPOT peptide array binding signal intensity,CaNbp2,303
same,SPOT peptide array binding signal intensity,CaRvs167,47
same,SPOT peptide array binding signal intensity,CaRvs167-3,≤ 0
same,SPOT peptide array binding signal intensity,CaSho1,1680
same,SPOT peptide array binding signal intensity,CaSla1-D1-D2,188
same,SPOT peptide array binding signal intensity,CaSla1-D3,116
same,SPOT peptide array binding signal intensity,ScAbp1,14
same,SPOT peptide array binding signal intensity,ScBbc1,0.5
same,SPOT peptide array binding signal intensity,ScBem1-D1,≤ 0
same,SPOT peptide array binding signal intensity,ScBzz1-D1,9
same,SPOT peptide array binding signal intensity,ScBzz1-D2,22
same,SPOT peptide array binding signal intensity,ScCyk3,3
same,SPOT peptide array binding signal intensity,ScFus1,405
same,SPOT peptide array binding signal intensity,ScHof1,≤ 0
same,SPOT peptide array binding signal intensity,ScHse1,73.5
same,SPOT peptide array binding signal intensity,ScLsb1,11.5
same,SPOT peptide array binding signal intensity,ScLsb2,≤ 0
same,SPOT peptide array binding signal intensity,ScLsb3,172
same,SPOT peptide array binding signal intensity,ScLsb4,80
same,SPOT peptide array binding signal intensity,ScMyo3,0.5
same,SPOT peptide array binding signal intensity,ScMyo5,2
same,SPOT peptide array binding signal intensity,ScNbp2,240
same,SPOT peptide array binding signal intensity,ScPex13,229
same,SPOT peptide array binding signal intensity,ScRvs167,30.5
same,SPOT peptide array binding signal intensity,ScSho1,673
same,SPOT peptide array binding signal intensity,ScSla1-D1-D2,179
same,SPOT peptide array binding signal intensity,ScSla1-D3,374
same,SPOT peptide array binding signal intensity,SpAbp1-D1,286
same,SPOT peptide array binding signal intensity,SpBbc1,0.5
same,SPOT peptide array binding signal intensity,SpBzz1-D1,426
same,SPOT peptide array binding signal intensity,SpBzz1-D2,20.5
same,SPOT peptide array binding signal intensity,SpCyk3,≤ 0
same,SPOT peptide array binding signal intensity,SpHof1,154
same,SPOT peptide array binding signal intensity,SpHof1-2,410
same,SPOT peptide array binding signal intensity,SpHof1-3,433
same,SPOT peptide array binding signal intensity,SpHse1,136
same,SPOT peptide array binding signal intensity,SpLsb1,15.5
same,SPOT peptide array binding signal intensity,SpLsb4,402
same,SPOT peptide array binding signal intensity,SpMyo1,82
same,SPOT peptide array binding signal intensity,SpNbp2,55.5
same,SPOT peptide array binding signal intensity,SpPex13,39.5
same,SPOT peptide array binding signal intensity,SpRvs167,45.3
same,SPOT peptide array binding signal intensity,SpSla1-D1-D2,12
same,SPOT peptide array binding signal intensity,SpSla1-D3,132
KRKRFNLLLPKPYLT,SPOT peptide array binding signal intensity,AgAbp1,46
same,SPOT peptide array binding signal intensity,AgBbc1,16.5
same,SPOT peptide array binding signal intensity,AgBem1-D1,136
same,SPOT peptide array binding signal intensity,AgBzz1-D1,33
same,SPOT peptide array binding signal intensity,AgBzz1-D2,19.5
same,SPOT peptide array binding signal intensity,AgCyk3,3
same,SPOT peptide array binding signal intensity,AgFus1,356
same,SPOT peptide array binding signal intensity,AgHof1,49.5
same,SPOT peptide array binding signal intensity,AgHse1,745
same,SPOT peptide array binding signal intensity,AgLsb1,14.5
same,SPOT peptide array binding signal intensity,AgLsb4,104
same,SPOT peptide array binding signal intensity,AgMyo5,0.75
same,SPOT peptide array binding signal intensity,AgNbp2,99
same,SPOT peptide array binding signal intensity,AgRvs167,6.17
same,SPOT peptide array binding signal intensity,AgSho1,58
same,SPOT peptide array binding signal intensity,AgSla1-D1-D2,578
same,SPOT peptide array binding signal intensity,AgSla1-D3,4
same,SPOT peptide array binding signal intensity,CaAbp1-D1,458
same,SPOT peptide array binding signal intensity,CaAbp1-D2,418
same,SPOT peptide array binding signal intensity,CaBbc1,39.5
same,SPOT peptide array binding signal intensity,CaBem1-D1,31
same,SPOT peptide array binding signal intensity,CaBzz1-D1,28
same,SPOT peptide array binding signal intensity,CaBzz1-D2,46.5
same,SPOT peptide array binding signal intensity,CaCyk3,5
same,SPOT peptide array binding signal intensity,CaFus1,548
same,SPOT peptide array binding signal intensity,CaHof1,1.5
same,SPOT peptide array binding signal intensity,CaHse1,25.5
same,SPOT peptide array binding signal intensity,CaLsb1,8
same,SPOT peptide array binding signal intensity,CaLsb4,43.5
same,SPOT peptide array binding signal intensity,CaMyo5,1
same,SPOT peptide array binding signal intensity,CaNbp2,192
same,SPOT peptide array binding signal intensity,CaRvs167,8.5
same,SPOT peptide array binding signal intensity,CaRvs167-3,692
same,SPOT peptide array binding signal intensity,CaSho1,592
same,SPOT peptide array binding signal intensity,CaSla1-D1-D2,1
same,SPOT peptide array binding signal intensity,CaSla1-D3,6.5
same,SPOT peptide array binding signal intensity,ScAbp1,24
same,SPOT peptide array binding signal intensity,ScBbc1,6
same,SPOT peptide array binding signal intensity,ScBem1-D1,22
same,SPOT peptide array binding signal intensity,ScBzz1-D1,3
same,SPOT peptide array binding signal intensity,ScBzz1-D2,40
same,SPOT peptide array binding signal intensity,ScCyk3,58
same,SPOT peptide array binding signal intensity,ScFus1,570
same,SPOT peptide array binding signal intensity,ScHof1,≤ 0
same,SPOT peptide array binding signal intensity,ScHse1,1210
same,SPOT peptide array binding signal intensity,ScLsb1,34.8
same,SPOT peptide array binding signal intensity,ScLsb2,8.5
same,SPOT peptide array binding signal intensity,ScLsb3,114
same,SPOT peptide array binding signal intensity,ScLsb4,10
same,SPOT peptide array binding signal intensity,ScMyo3,1.5
same,SPOT peptide array binding signal intensity,ScMyo5,0.5
same,SPOT peptide array binding signal intensity,ScNbp2,158
same,SPOT peptide array binding signal intensity,ScPex13,0.75
same,SPOT peptide array binding signal intensity,ScRvs167,5
same,SPOT peptide array binding signal intensity,ScSho1,474
same,SPOT peptide array binding signal intensity,ScSla1-D1-D2,96
same,SPOT peptide array binding signal intensity,ScSla1-D3,2.75
same,SPOT peptide array binding signal intensity,SpAbp1-D1,146
same,SPOT peptide array binding signal intensity,SpBbc1,10.8
same,SPOT peptide array binding signal intensity,SpBzz1-D1,94.5
same,SPOT peptide array binding signal intensity,SpBzz1-D2,≤ 0
same,SPOT peptide array binding signal intensity,SpCyk3,4
same,SPOT peptide array binding signal intensity,SpHof1,136
same,SPOT peptide array binding signal intensity,SpHof1-2,32.5
same,SPOT peptide array binding signal intensity,SpHof1-3,403
same,SPOT peptide array binding signal intensity,SpHse1,366
same,SPOT peptide array binding signal intensity,SpLsb1,3.75
same,SPOT peptide array binding signal intensity,SpLsb4,47
same,SPOT peptide array binding signal intensity,SpMyo1,2.5
same,SPOT peptide array binding signal intensity,SpNbp2,492
same,SPOT peptide array binding signal intensity,SpPex13,8.5
same,SPOT peptide array binding signal intensity,SpRvs167,12.7
same,SPOT peptide array binding signal intensity,SpSla1-D1-D2,3
same,SPOT peptide array binding signal intensity,SpSla1-D3,16.5
